Some test systems named below: SR leukemia; RPMI-8226 leukemia; OVCAR-8 ovarian; OVCAR-5 ovarian; OVCAR-4 ovarian; SK-OV-3 ovarian; IGROV1 ovarian; OVCAR-3 ovarian; HS 578T breast; NCI/ADR-RES ovarian; T-47D breast; BT-549 breast; MDA-MB-435 melanoma; SW-620 colon; MCF7 breast; HCT-116 colon; HCC-2998 colon; KM12 colon.
Test in all cases: NCI-60 one-dose screen, 48 h (100 = growth as untreated, 0 = no growth, -100 = all killed)
Settings in all cases: 10 µM unless noted

This is part of a sample that, as a whole, favours compounds with a hit. Of some 83,000 tested, about 20% had one in any assay.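 Cells were grown in 96-well plates and exposed to the test compound at a single concentration for 48 hours; results are reported as percent growth, with values below 10 considered active.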 Unmarked numbers belong to inactive results. The source made the active and inactive calls.

Regarding `C#Cc1ccc(NC(=O)c2ccc(/C=C/C(=O)c3nccn3C)cc2)cc1`, the growth is -18.8% (active) with SR leukemia; -25.9% (active) in the test with RPMI-8226 leukemia; 5.61% (active) in the test with OVCAR-8 ovarian; -61.6% (active) with OVCAR-5 ovarian; 9.83% (active) in the test with OVCAR-4 ovarian; 18.7% in the test with SK-OV-3 ovarian. Moreover, the growth in the test on IGROV1 ovarian is -37.3% (active); in the test with OVCAR-3 ovarian it was -86% (active); in the test on HS 578T breast, 33.1%; in the test on NCI/ADR-RES ovarian it was -7.85% (active); with T-47D breast, 0.0135% (active); with BT-549 breast, -78.5% (active). The growth was -44.7% (active) in the test on MDA-MB-435 melanoma; -73.3% (active) in the test on SW-620 colon; -45.4% (active) in the test with MCF7 breast; -62.6% (active) with HCT-116 colon; -89.2% (active) in the test with HCC-2998 colon; -64.1% (active) in the test with KM12 colon.

Consider `CCOC(=O)c1c(C)nc2c(c1N)CC(=O)N2Cc1cc(F)cc(Cl)c1`, for which the growth with SR leukemia is 75.3%; in the test on RPMI-8226 leukemia, 71.7%; in the test with OVCAR-8 ovarian, 95.9%; in the test with OVCAR-5 ovarian, 97.5%; with OVCAR-4 ovarian it was 67.5%; in the test with SK-OV-3 ovarian, 115%. Further, the growth is 102% in the test with IGROV1 ovarian; 93.8% with OVCAR-3 ovarian; 108% with HS 578T breast; 81.2% in the test on NCI/ADR-RES ovarian; 76.3% with T-47D breast; 96.3% in the test on BT-549 breast. Further, the growth with MDA-MB-435 melanoma is 92%; in the test with SW-620 colon, 103%; with MCF7 breast it was 84.9%; with HCT-116 colon, 79.9%; in the test on HCC-2998 colon it was 113%; in the test with KM12 colon, 97%.

As for `Cc1nnc(-n2c(O)cc(=O)n(-c3ccccc3)c2=S)nc1/C=C/c1ccc(N(C)C)cc1`, the growth in the test with SR leukemia is 36.2%; with RPMI-8226 leukemia it was 16.1%; in the test on OVCAR-8 ovarian, 53.3%; in the test on OVCAR-5 ovarian, 82.7%; in the test with OVCAR-4 ovarian, 50.3%; in the test on SK-OV-3 ovarian, 45.6%. Further, the growth was 58.1% in the test on IGROV1 ovarian; 44.3% with OVCAR-3 ovarian; 47.8% in the test on HS 578T breast; 44.6% in the test on NCI/ADR-RES ovarian; 38% with T-47D breast; 63.1% with BT-549 breast. For the same molecule, the growth in the test on MDA-MB-435 melanoma was 24.8%; in the test on SW-620 colon it was 67.2%; in the test on MCF7 breast, 21.6%; in the test with HCT-116 colon, 56.1%; in the test with HCC-2998 colon, 63.7%; with KM12 colon, 47.9%.

Consider `CCOC(=O)c1cc2c(=O)oc3ccccc3c2oc1=O`, for which the growth in the test with SR leukemia was -26% (active); in the test on RPMI-8226 leukemia it was 84.7%; with OVCAR-8 ovarian, 102%; in the test on OVCAR-5 ovarian, 100%; in the test on OVCAR-4 ovarian it was 96.4%; in the test with SK-OV-3 ovarian it was 102%. The growth in the test on IGROV1 ovarian is 103%; in the test on OVCAR-3 ovarian, 112%; in the test with HS 578T breast it was 100%; with NCI/ADR-RES ovarian, 112%; in the test with T-47D breast it was 107%; with BT-549 breast it was 99.4%. Also, the growth with MDA-MB-435 melanoma is 111%; with SW-620 colon, 105%; in the test on MCF7 breast, 99.8%; in the test on HCT-116 colon it was 109%; in the test on HCC-2998 colon it was 102%; in the test on KM12 colon, 110%.

`Cc1nc2sc(C(=O)Nc3ccccc3)c(N)c2cc1C(=O)c1ccccc1`: the growth in the test on SR leukemia is 8.32% (active); in the test with RPMI-8226 leukemia, 38%; in the test with OVCAR-8 ovarian, 56%; with OVCAR-5 ovarian, 59%; in the test with OVCAR-4 ovarian, 63%; in the test on SK-OV-3 ovarian, 4.72% (active). Moreover, the growth is 56.8% with IGROV1 ovarian; 29.2% in the test on OVCAR-3 ovarian; 13% with HS 578T breast; 37.8% in the test on NCI/ADR-RES ovarian; 46.3% in the test with T-47D breast; 68.4% in the test with BT-549 breast. In addition, the growth was -33.7% (active) in the test on MDA-MB-435 melanoma; 27.8% in the test on SW-620 colon; 11.5% in the test with MCF7 breast; 29.7% with HCT-116 colon; 18.2% with HCC-2998 colon; 33.7% with KM12 colon.

Consider `CCOc1ccc(NC(=O)CSc2oc(-c3ccccc3)nc2S(=O)(=O)c2ccc(F)cc2)cc1`, for which the growth in the test with SR leukemia is 69.8%; in the test on RPMI-8226 leukemia, 73%; in the test with OVCAR-8 ovarian it was 49.5%; in the test on OVCAR-5 ovarian, 103%; in the test with OVCAR-4 ovarian, 66.1%; in the test on SK-OV-3 ovarian, 77.5%. Also, the growth in the test on IGROV1 ovarian was 94.8%; in the test on OVCAR-3 ovarian, 64.9%; in the test on HS 578T breast, 74.2%; in the test on NCI/ADR-RES ovarian, 67.3%; in the test on T-47D breast, 63.1%; with BT-549 breast it was 96.5%. In addition, the growth with MDA-MB-435 melanoma is 88.9%; in the test with SW-620 colon, 89.6%; in the test with MCF7 breast it was 71.4%; in the test with HCT-116 colon, 21.9%; in the test on HCC-2998 colon it was 85.3%; in the test on KM12 colon it was 84.9%.

Consider `Cc1ccc(Sc2oc(-c3ccc(C)cc3)nc2[P+](c2ccccc2)(c2ccccc2)c2ccccc2)cc1`, for which the growth with SR leukemia was -18.8% (active); with RPMI-8226 leukemia, -37.6% (active); with OVCAR-8 ovarian, 5.45% (active); with OVCAR-5 ovarian, 7.79% (active); with OVCAR-4 ovarian, -3.08% (active); with SK-OV-3 ovarian, -3.38% (active). Besides, the growth was -74.4% (active) in the test on IGROV1 ovarian; -3.45% (active) with OVCAR-3 ovarian; -8.27% (active) in the test with HS 578T breast; 1.73% (active) with NCI/ADR-RES ovarian; 1.57% (active) in the test on T-47D breast; -30.9% (active) with BT-549 breast. The growth is -30.3% (active) with MDA-MB-435 melanoma; -5.3% (active) in the test on SW-620 colon; -23.8% (active) in the test with MCF7 breast; 2.12% (active) in the test on HCT-116 colon; 1.79% (active) with HCC-2998 colon; -52.8% (active) in the test on KM12 colon.

For `COC1C[C@H](O[C@@H]2C[C@H](O[C@@H]3C[C@H](O[C@@H]4C(=O)c5c(cc6cc(O[C@H]7C[C@@H](O[C@H]8C[C@@H](O)[C@H](O)C(C)O8)[C@H](O)C(C)O7)c(C)c(O)c6c5O)C[C@H]4C(OC)C(=O)[C@@H](O)[C@@H](C)O)OC(C)[C@H]3O)OC(C)[C@@H]2O)OC(C)[C@@H]1O` (some centres undefined), the growth in the test with SR leukemia is 10.2%; in the test on RPMI-8226 leukemia it was -1.8% (active); in the test with OVCAR-8 ovarian, 2.54% (active); in the test with OVCAR-5 ovarian, 14.2%; in the test with OVCAR-4 ovarian, 12.1%; in the test on SK-OV-3 ovarian, 16.6%. In addition, the growth with IGROV1 ovarian was 9.46% (active); with OVCAR-3 ovarian it was 3.14% (active); with HS 578T breast it was 7.26% (active); in the test on NCI/ADR-RES ovarian, 82.4%; in the test with T-47D breast it was -4.81% (active); with BT-549 breast it was -20.4% (active). Also, the growth was -62% (active) with MDA-MB-435 melanoma; 9.73% (active) in the test with SW-620 colon; 4.52% (active) with MCF7 breast; 4.82% (active) with HCT-116 colon; -18.8% (active) in the test with HCC-2998 colon; 4.61% (active) with KM12 colon.

Values taken from PubChem BioAssay (NCI).
